Measured values published in PubChem BioAssay (NCATS).
Inconclusive results are not listed. Calls of active or inactive are those of the source. Calls follow the shape of the dose curve; as a rule, active = well fitted curve in the direction sought with a large enough effect; inconclusive = small, poorly fitted or top-dose-only effect, or another doubt; inactive = no such curve, though single readings can be large; an effect the other way counts as inactive or inconclusive.

Legend:
MCC-13 = test: qHTS assay to identify novel small-molecules to repurpose for Merkel cell carcinoma treatment (AID 1296009); details: MCC and control cell lines, CellTiter-Glo viability, 72 h; series mostly up to 46 µM; also: nearly all actives have a fitted effect of over 60% in size
Outline: (§1)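 Luminescence from CellTiter-Glo, read 10 min after addition at room temperature, reported viability following a 72 hr, 37 degree celsius treatment with NPC or MIPE compounds in titration; values normalized to plate controls.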

MCC-26 = test: as above; details: MCC and control cell lines, CellTiter-Glo viability, 72 h; series mostly up to 46 µM
Outline: as §1

MKL-1 = test: as above; details: MCC and control cell lines, CellTiter-Glo viability, 72 h; series mostly up to 46 µM
Outline: as §1

MKL-2 = test: as above; details: MCC and control cell lines, CellTiter-Glo viability, 72 h; series mostly up to 46 µM
Outline: as §1

UISO = test: as above; details: MCC and control cell lines, CellTiter-Glo viability, 72 h; series mostly up to 46 µM
Outline: as §1

WaGa = test: as above; details: MCC and control cell lines, CellTiter-Glo viability, 72 h; series mostly up to 46 µM
Outline: as §1

C33A = test: Primary qHTS to identify gynecologic anti-cancer compounds using libraries of approved drugs and bioactive compounds (AID 1345084); details: Gynecologic cancer cell panel viability, ATPlite luminescence, 48 h; series mostly up to 57.5 µM; also: nearly all actives have a fitted effect of over 55% in size
Outline: (§2)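 48 h compound exposure at 37 C, 5% CO2; five-point qHTS. ATPlite luminescence readout of cell ATP.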

CAOV3 = test: as above; details: Gynecologic cancer cell panel viability, ATPlite luminescence, 48 h; series mostly up to 57.5 µM
Outline: as §2

CASKI = test: as above; details: Gynecologic cancer cell panel viability, ATPlite luminescence, 48 h; series mostly up to 57.5 µM
Outline: as §2

Es-2 = test: as above; details: Gynecologic cancer cell panel viability, ATPlite luminescence, 48 h; series mostly up to 57.5 µM
Outline: as §2

HeLa = test: as above; details: Gynecologic cancer cell panel viability, ATPlite luminescence, 48 h; series mostly up to 57.5 µM
Outline: as §2

Hek293T = test: as above; details: Gynecologic cancer cell panel viability, ATPlite luminescence, 48 h, control line for the selectivity index; series mostly up to 57.5 µM
Outline: as §2

JEG-3 = test: as above; details: Gynecologic cancer cell panel viability, ATPlite luminescence, 48 h; series mostly up to 57.5 µM
Outline: as §2

OV90 = test: as above; details: Gynecologic cancer cell panel viability, ATPlite luminescence, 48 h; series mostly up to 57.5 µM
Outline: as §2

PA-1 = test: as above; details: Gynecologic cancer cell panel viability, ATPlite luminescence, 48 h; series mostly up to 57.5 µM
Outline: as §2

Tov-21-G = test: as above; details: Gynecologic cancer cell panel viability, ATPlite luminescence, 48 h; series mostly up to 57.5 µM
Outline: as §2

Tov112D = test: as above; details: Gynecologic cancer cell panel viability, ATPlite luminescence, 48 h; series mostly up to 57.5 µM
Outline: as §2

[1] = Drug repurposing screens with cells derived from glioblastoma tumor samples (AID 1345199); details: GBM patient neurospheres viability, ATP luminescence, 48 h; also: nearly all actives have a fitted effect of over 40% in size
Outline: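 Primary testing used CD133+ neurospheres from four GBM patients, seven concentrations, 48 h exposure and ATP-based viability; confirmation added three slower-growing patient lines.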

SKOV3 = test: Primary qHTS to identify gynecologic anti-cancer compounds using libraries of approved drugs and bioactive compounds (AID 1345084); details: Gynecologic cancer cell panel viability, ATPlite luminescence, 48 h; series mostly up to 57.5 µM; also: nearly all actives have a fitted effect of over 55% in size
Outline: as §2

[2] = at 45.9 µM (top of the series), tumour line B
[3] = at 45.9 µM (top of the series), tumour line D
[4] = at 46 µM (top of the series), tumour line A
% is scaled to controls: 0 for no effect and ±100 for the full control effect.

COc1ccc2c(c1OC)C(=O)O[C@H]2[C@@H]1c2cc3c(cc2CCN1C)OCO3
inactive: outcome (MCC-13) | Potency (MCC-26) | Potency (MKL-1) | Potency (MKL-2) | Potency (UISO) | Potency (WaGa) | Potency (C33A) | outcome (CAOV3) | outcome (CASKI) | Potency (Es-2) | Potency (HeLa) | outcome (Hek293T) | outcome (JEG-3) | Potency (OV90) | Potency (PA-1) | Potency (Tov-21-G) | Potency (Tov112D) | activity, negative = cell killing [1, 2] 0.565% | activity, negative = cell killing [1, 3] -4.13%

O=[N+]([O-])O[C@H]1CO[C@H]2[C@@H]1OC[C@H]2O[N+](=O)[O-]
inactive: outcome (MCC-13) | Potency (MCC-26) | Potency (MKL-1) | Potency (MKL-2) | Potency (UISO) | Potency (WaGa) | Potency (C33A) | outcome (CAOV3) | outcome (CASKI) | Potency (Es-2) | Potency (HeLa) | outcome (Hek293T) | outcome (JEG-3) | Potency (OV90) | Potency (PA-1) | outcome (SKOV3) | Potency (Tov-21-G) | Potency (Tov112D) | activity, negative = cell killing [1, 2] -6.92% | activity, negative = cell killing [1, 3] 3.62% | activity, negative = cell killing [1, 4] -13.3%

C[C@]12Cc3cn[nH]c3C[C@@H]1CC[C@@H]1[C@@H]2CC[C@@]2(C)[C@H]1CC[C@]2(C)O
inactive: outcome (MCC-13) | Potency (MCC-26) | Potency (MKL-1) | Potency (MKL-2) | Potency (WaGa) | Potency (C33A) | outcome (CAOV3) | outcome (CASKI) | Potency (Es-2) | Potency (HeLa) | outcome (Hek293T) | outcome (JEG-3) | Potency (OV90) | Potency (PA-1) | outcome (SKOV3) | Potency (Tov-21-G) | Potency (Tov112D)

O=C(Nc1ccc(Br)cc1)c1cc(Br)cc(Br)c1O
inactive: outcome (MCC-13) | Potency (MCC-26) | Potency (MKL-1) | Potency (MKL-2) | Potency (UISO) | Potency (C33A) | outcome (CAOV3) | outcome (CASKI) | outcome (Hek293T) | Potency (PA-1) | outcome (SKOV3) | Potency (Tov-21-G) | Potency (Tov112D)

COC(=O)[C@@H](N)CCCN/C(N)=N/[N+](=O)[O-]
inactive: outcome (MCC-13) | Potency (MCC-26) | Potency (MKL-1) | Potency (MKL-2) | Potency (UISO) | Potency (WaGa) | Potency (C33A) | outcome (CASKI) | Potency (Es-2) | Potency (HeLa) | outcome (Hek293T) | outcome (JEG-3) | Potency (OV90) | Potency (PA-1) | outcome (SKOV3) | Potency (Tov-21-G) | Potency (Tov112D) | activity, negative = cell killing [1, 2] 0.524% | activity, negative = cell killing [1, 3] -1.49% | activity, negative = cell killing [1, 4] -15.6%

CCOP(=S)(OCC)Oc1ccc2c(C)c(Cl)c(=O)oc2c1
inactive: outcome (MCC-13) | Potency (MCC-26) | Potency (MKL-1) | Potency (UISO) | Potency (C33A) | outcome (CAOV3) | outcome (CASKI) | Potency (Es-2) | Potency (HeLa) | outcome (Hek293T) | outcome (JEG-3) | Potency (OV90) | Potency (PA-1) | outcome (SKOV3) | Potency (Tov-21-G) | Potency (Tov112D) | activity, negative = cell killing [1, 2] -3.04% | activity, negative = cell killing [1, 3] 6.08%

CCN[C@@H](C)Cc1ccccc1
inactive: outcome (MCC-13) | Potency (MCC-26) | Potency (MKL-1) | Potency (MKL-2) | Potency (UISO) | Potency (WaGa) | Potency (C33A) | outcome (CASKI) | Potency (Es-2) | Potency (HeLa) | outcome (Hek293T) | outcome (JEG-3) | Potency (OV90) | Potency (PA-1) | outcome (SKOV3) | Potency (Tov-21-G) | Potency (Tov112D) | activity, negative = cell killing ([1]; at 108 µM (top of the series), tumour line B) -6.22% | activity, negative = cell killing ([1]; at 108 µM (top of the series), tumour line D) -20.9%
